D1 allo mod = allosterically modulates the human D1 dopamine receptor. P21728. HEK293 D1, CRE-luciferase, dopamine EC30 potentiation; actives deviate in either direction. B-score at 10 µM. 58,000 tested, 5.9% active. AID 641;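 active means luminescence count or its row- and column-corrected plate score outside the 99.7% band of the plate's sample wells, on either side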
CYP2C9 act = CYP2C9 (human) activation. P11712. recombinant CYP2C9, luciferin-H conversion, luminescence; stronger effect = higher value; factor 1 = untreated enzyme, 0 = blocked. activation factor at 5 µM. AID 1024. 96,000 tested, 1.4% active;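 active means activation factor of 2 or more for CYP2C9 at a 5 µM dose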;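 further: 0 = sulfaphenazole-blocked wells and 1 = vehicle-only wells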
CYP2C19 inh = blocks human cytochrome P450 2C19; P33261; CYP2C19 Supersomes, luciferin-H EGE luminescence, 30 min; inhibition, % at 5 µM; 96,000 tested, 21% active; AID 778;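 active means CYP2C19 inhibition above a set limit at 5 µM in the primary screen, cut at about 50% in these data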;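 further: plate controls were negative control wells for no effect and 2.5 mM tranylcypromine positive control for full effect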
Target sequence (P33261 whole entry, looked up): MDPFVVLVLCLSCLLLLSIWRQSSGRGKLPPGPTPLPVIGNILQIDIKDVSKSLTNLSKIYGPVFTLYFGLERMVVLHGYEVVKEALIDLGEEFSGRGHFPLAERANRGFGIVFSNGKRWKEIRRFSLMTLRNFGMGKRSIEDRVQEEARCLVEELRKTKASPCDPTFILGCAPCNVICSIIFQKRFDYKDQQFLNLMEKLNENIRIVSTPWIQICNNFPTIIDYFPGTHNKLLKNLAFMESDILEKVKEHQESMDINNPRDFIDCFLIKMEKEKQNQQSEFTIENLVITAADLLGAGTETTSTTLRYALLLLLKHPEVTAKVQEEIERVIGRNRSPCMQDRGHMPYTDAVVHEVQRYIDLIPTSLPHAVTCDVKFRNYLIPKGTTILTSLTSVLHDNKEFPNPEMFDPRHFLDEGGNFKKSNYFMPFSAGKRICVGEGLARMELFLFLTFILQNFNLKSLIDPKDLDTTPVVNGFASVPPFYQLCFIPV
DAT uptake mod = changed human dopamine transporter uptake under cocaine IC80. Q01959. LLC-PK1 hDAT cells, [14C]-dopamine uptake with cocaine IC80; actives deviate in either direction. B-score at 10 µM. 110,000 tested, 1.3% active;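 active means Z score or B-score, a plate-position-corrected score, falls beyond the plate's 99.7% confidence bounds, in either direction; inactive means both scores lie inside the 99.7% bounds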;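 further: scored against the spread of the other compound wells on the same plate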
CYP2C9 inhib = inhibitors of human CYP2C9 | inhibition, % at 5 µM | AID 777 | 96,000 tested, 20% active | CYP2C9 Supersomes, luciferin-H conversion, luminescence | P11712;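 active means blocking of liver enzyme CYP2C9 beyond about 50% at 5 µM, limit read from the data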
CYP2C19 activ = increases human CYP2C19 enzyme activity; activation factor at 5 µM; P33261; AID 1025; 96,000 tested, under 10 active; recombinant CYP2C19, luciferin-H EGE luminescence; stronger effect = higher value; 0 = fully inhibited enzyme, 1 = untreated enzyme;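 active means activation factor of at least 2 at 5 µM in the primary screen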;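 further: 0 = wells with 2.5 mM tranylcypromine and 1 = vehicle-only wells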
An asterisk follows results filed as active. A selection: hits, their analogues and other compounds. The true share with any hit is near 28%.

How did COc1ccc(CC(=O)Nc2nncs2)cc1OC do in these assays?
CYP2C9 act: 1.1; CYP2C19 inh: -9; DAT uptake mod: 0.57; CYP2C9 inhib: -14; CYP2C19 activ: 1.1

What do the screens show for `Cc1ccc(C2CN(c3ccccc3)CC2C(=O)c2ccc(F)cc2)cc1` (stereo not drawn)?
CYP2C9 act: 0.6; CYP2C19 inh: 21; DAT uptake mod: -0.32; CYP2C9 inhib: 37; CYP2C19 activ: 0.8

What do the screens show for `CCCC(=O)Nc1ccc(C#Cc2ccccc2)cc1`?
CYP2C9 act: 1.5; CYP2C19 inh: -5; DAT uptake mod: -0.54; CYP2C9 inhib: -50; CYP2C19 activ: 1.1

How did CC1CN(C(=O)C(c2ccccc2)c2ccccc2)CC(C)O1 (stereo not drawn) do in these assays?
CYP2C9 act: 0.9; CYP2C19 inh: 10; DAT uptake mod: -0.94; CYP2C9 inhib: 11; CYP2C19 activ: 0.9

What do the screens show for `Oc1ccccc1Cn1c(-c2ccccc2O)nc2ccccc21`?
D1 allo mod: 2.9; CYP2C9 act: 0.3; CYP2C19 inh: 60*; DAT uptake mod: -0.44; CYP2C9 inhib: 66*; CYP2C19 activ: 0.4

How did C=CCn1c(NCc2cc(C)ccc2O)nc2ccccc21 do in these assays?
D1 allo mod: -0.94; CYP2C9 act: 0.4; CYP2C19 inh: 85*; DAT uptake mod: 0.96; CYP2C9 inhib: 64*; CYP2C19 activ: 0.2

Results for CCOC(=O)Cc1csc(NC(=O)COc2ccc(OC)cc2)n1 ?
CYP2C9 act: 0.8; CYP2C19 inh: 3; DAT uptake mod: 1.6; CYP2C9 inhib: 16; CYP2C19 activ: 1

How did O=C(Nc1ccc(OC(F)(F)F)cc1)C1CCCN(S(=O)(=O)c2cccnc2)C1 (stereo not drawn) do in these assays?
D1 allo mod: 1.9; CYP2C9 act: 0.8; CYP2C19 inh: 99*; DAT uptake mod: -1.1; CYP2C9 inhib: 20; CYP2C19 activ: 0

How did CCn1c(SCC(=O)c2[nH]c(C)c(C(C)=O)c2C)nnc1-c1ccccc1 do in these assays?
CYP2C9 act: 0.7; CYP2C19 inh: 77*; DAT uptake mod: 2.2; CYP2C9 inhib: 27; CYP2C19 activ: 0.2

What do the screens show for `COCCNC(=O)C1CCN(S(=O)(=O)c2ccccc2)CC1`?
D1 allo mod: -0.53; CYP2C9 act: 0.9; CYP2C19 inh: 5; DAT uptake mod: -0.2; CYP2C9 inhib: 8; CYP2C19 activ: 1

How did O=C(COc1ccccc1-c1ccccc1)Nc1ccc(S(=O)(=O)NCc2ccco2)cc1 do in these assays?
CYP2C9 act: 0.7; CYP2C19 inh: -5; DAT uptake mod: 1.7; CYP2C9 inhib: 34; CYP2C19 activ: 1

Results for COc1cc(OC)cc(C(=O)n2cnnc2N)c1 ?
CYP2C9 act: 1; CYP2C19 inh: 11; DAT uptake mod: -0.35; CYP2C9 inhib: 3; CYP2C19 activ: 0.9

Results for CC(C)CNC(=O)c1ccccc1NC(=O)CN(c1ccc2c(c1)OCCO2)S(C)(=O)=O ?
D1 allo mod: 0.74; CYP2C9 act: 0.1; CYP2C19 inh: 35; DAT uptake mod: 0.73; CYP2C9 inhib: 93*; CYP2C19 activ: 0.7

Results for c1ccc(-c2ccccc2-c2nc(-c3ccncc3)no2)cc1 ?
CYP2C9 act: 0.3; CYP2C19 inh: 91*; DAT uptake mod: 0.55; CYP2C9 inhib: 74*; CYP2C19 activ: 0.1

Results for CCOC(=O)Cc1nnc(Nc2cccc(O)c2)c2ccccc12 ?
D1 allo mod: -0.24; CYP2C9 act: 1.1; CYP2C19 inh: 22; DAT uptake mod: 0.53; CYP2C9 inhib: -12; CYP2C19 activ: 0.8

How did CCN1CCCC1CNC(=O)CCc1nc(-c2ccc(C)cc2)no1 (stereo not drawn) do in these assays?
D1 allo mod: -0.43; CYP2C9 act: 0.9; CYP2C19 inh: 25; DAT uptake mod: -0.69; CYP2C9 inhib: 10; CYP2C19 activ: 0.7

How did CC(C)(C)NC(=O)c1ccc2c(c1)C(=O)N(C1CCCCC1)C2=O do in these assays?
D1 allo mod: 2.2; CYP2C9 act: 0.6; CYP2C19 inh: 57*; DAT uptake mod: 0.98; CYP2C9 inhib: 39; CYP2C19 activ: 0.4

What do the screens show for `Cc1cc(Cl)ccc1Oc1ncc(-c2ccc(Cl)cc2)cn1`?
CYP2C9 act: 1; CYP2C19 inh: 24; DAT uptake mod: -0.21; CYP2C9 inhib: 3; CYP2C19 activ: 0.8

How did CCN1CCN(S(=O)(=O)c2ccc(Cl)c(C(=O)Nc3nnc(CC(C)C)s3)c2)CC1 do in these assays?
CYP2C9 act: 0.8; CYP2C19 inh: 6; DAT uptake mod: 0.15; CYP2C9 inhib: 22; CYP2C19 activ: 0.9

What do the screens show for `CCC(C)(C)NC(=O)CN(Cc1cccs1)C(=O)C(=O)Nc1ccc2c(c1)OCCO2`?
CYP2C9 act: 0.3; CYP2C19 inh: 46; DAT uptake mod: -0.058; CYP2C9 inhib: 72*; CYP2C19 activ: 0.5
